According to PubChem BioAssay AID651815 (National Center for Advancing Translational Sciences (NCATS), 2012):
The campaign covered roughly 2,100 compounds. About 1,100 (52%) were called active. Roughly 29% stayed inconclusive and do not appear here. The set was probably picked from earlier hits. Some of the results follow. A number with no mark means an inactive call. The call rests on the fitted dose curve; in most records, active means well fitted inhibition curve with a large enough effect; inconclusive means small, poorly fitted or top-dose-only effect; inactive means no such curve, though single readings can be large or run the other way.

Biological target: DNA dC->dU-editing enzyme APOBEC-3F (Homo sapiens) (UniProt Q8IUX4)
Sequence (Q8IUX4 whole entry, looked up): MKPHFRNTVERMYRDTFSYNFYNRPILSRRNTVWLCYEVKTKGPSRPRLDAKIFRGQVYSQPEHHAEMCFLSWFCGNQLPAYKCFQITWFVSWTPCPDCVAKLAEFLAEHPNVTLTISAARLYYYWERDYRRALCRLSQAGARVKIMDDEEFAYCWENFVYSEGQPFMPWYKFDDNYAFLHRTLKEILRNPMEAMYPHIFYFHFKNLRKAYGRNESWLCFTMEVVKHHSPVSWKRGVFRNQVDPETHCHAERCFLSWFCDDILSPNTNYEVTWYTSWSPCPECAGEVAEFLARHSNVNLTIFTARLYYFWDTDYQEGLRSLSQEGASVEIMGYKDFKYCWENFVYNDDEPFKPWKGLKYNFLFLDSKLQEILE
Assay: qHTS for inhibitors of Vif-A3F interactions: Cherry picks counterscreen; further: nearly all actives have a fitted effect of over 65% in size
Details: HeLa A3F-eYFP/Vif cells, eYFP fluorescence, 24 h; series mostly up to 46.1 µM; activity, negative = inhibitor: at the top concentration
How it was run: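 HeLa cells stably expressing A3F-eYFP and Vif, cultured overnight, then treated 24 h at 37 degrees C with compounds at several concentrations; yellow fluorescence (488 nm Ex/500-530 nm Em) imaged on Acumen; MG132 positive control.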
On the % scale 0 is the no-effect control and ±100 the full control effect; potency means the concentration at half of the fitted maximal effect.

SMILES	Potency	activity, negative = inhibitor
COc1ccc(CN2C(=O)C(C)Nc3ncnc(N4CCc5ccccc5C4)c32)cc1 (stereo not drawn)	2.8 µM (active)	–
CC(C)NC(=S)N/N=C1\CCCCc2ccccc21	–	1.48%
O=C(Nc1cc(=O)[nH]c(=O)[nH]1)c1cc(Cl)ccc1Cl	8.86 µM (active)	–
COc1cc(C=C2C(=O)c3ccccc3C2=O)cc(OC)c1OC	–	-9.75%
CN(C)c1ccc(C=C2SC(=S)NC2=O)cc1	7.04 µM (active)	–
CN(C)c1ccc(/C=C/c2cc(/C=C/c3ccc(N(C)C)cc3)c3ccccc3n2)cc1	5.17 µM (active)	–
COc1ccc(C(=O)/C=C/Nc2ccc([N+](=O)[O-])cc2C)c(OC)c1	18.4 µM (active)	–
CCC(C)Sc1cc(-c2nc3ccccn3c2NC2CCCCC2)ccc1OC (stereo not drawn)	–	-26.4%
CN(NC(=O)c1ccccc1)c1nc2ccccc2nc1C(F)(F)F	3.96 µM (active)	–
C(=Cc1c[nH]c2ccccc12)c1ccc2ccccc2n1	18.4 µM (active)	–
COc1ccccc1CCC(=O)Nc1ccc2c(c1)c(=O)n(C)n2Cc1ccc(F)cc1	15.8 µM (active)	–
CC(=O)c1cccc(NC(=O)/C=C/c2ccc([N+](=O)[O-])s2)c1	16.4 µM (active)	–
Cc1ccc2nc(/C(C#N)=C\c3ccc([N+](=O)[O-])o3)[nH]c2c1	10.3 µM (active)	–
N#CC1=C(N)Oc2ccc3ccc(O)cc3c2C1c1ccsc1 (stereo not drawn)	–	-11.7% [at 36.9 µM]
CCN(CC)c1ccc2cc(-c3nc(-c4ccc(Cl)cc4Cl)cs3)c(=O)oc2c1	–	-4.58%
O=C(/C=C/c1cccs1)NCc1ccc2c(c1)OCO2	–	-0.325%
Cc1ccc2nc(/C(C#N)=C\c3ccc(OC(=O)c4cccs4)cc3)[nH]c2c1	8.86 µM (active)	–
Cc1ccc2[nH]cc(/C=C/c3cc[n+](C)cc3)c2c1	6.27 µM (active)	–
OCC[n+]1ccc(/C=C/c2c[nH]c3ccccc23)cc1	5.8 µM (active)	–
COc1ccc(NC(=O)C2Cc3c(-c4cccc(C(C)=O)c4)ccnc3O2)cc1 (stereo not drawn)	3.53 µM (active)	–
O=C1N/C(=N\N=C\c2ccco2)SC1Cc1ccccc1[N+](=O)[O-] (stereo not drawn)	–	8.96%
O=c1c(Cl)c2oc3ccccc3nc-2c2ccccc12	16.4 µM (active)	–

SMILES	Potency	activity, negative = inhibitor
CCOC(=O)/C(C#N)=C\C=C1C=CN(C)C=C1	–	23.1%
Cc1[nH]c2ccccc2c1/C=C/c1cc[n+](C)cc1	6.27 µM (active)	–
COc1ccc2o/c(=N/NC(=O)c3cccs3)c(C(N)=O)cc2c1	7.04 µM (active)	–
Cc1ccc(-c2ccc(/C=N/NC(N)=S)o2)cc1	–	-1.63%
O=C(O)c1ccc(N/N=C/C(Br)=C/c2ccccc2)cc1	–	-0.273% [at 36.9 µM]
CC(CC(=O)Nc1ccc2c(c1)c(=O)n(C)n2-c1ccccc1F)c1ccccc1 (stereo not drawn)	12.5 µM (active)	–
COc1ccc(C(=O)Nc2cccc(/C=C/c3nc4ccccc4c(=O)[nH]3)c2)cc1	15.8 µM (active)	–
CCc1ccc2nc(SCC(=O)Nc3ccccc3N3CCOCC3)c(C#N)cc2c1	2.59 µM (active)	–
Cc1cc(C)cc(NC(=O)/C=C/c2ccc([N+](=O)[O-])s2)c1	16.4 µM (active)	–
COc1ccc(NC(=O)C2Cc3c(-c4cccc(NC(C)=O)c4)ccnc3O2)cn1 (stereo not drawn)	7.9 µM (active)	–
O=S(=O)(Nc1nc2ccccc2nc1Nc1cccc(S(=O)(=O)N2CCCCC2)c1)c1ccccc1	18.4 µM (active)	–
O=C(NC(=S)N1CCN(c2ccccn2)CC1)c1ccccc1	–	12.7%
COc1ccc(C2=NOC(C(=O)NCc3ccc(F)cc3)C2)cc1OC (stereo not drawn)	5.59 µM (active)	–
COc1cc(C(=O)N/N=C(\C)c2ccccn2)cc(OC)c1OC	0.559 µM (active)	–
CC(=O)n1c2ccccc2c2nc3ccccc3nc21	5.8 µM (active)	–
O=C(NCc1cccc(C(F)(F)F)c1)c1cccc2c1C(=O)c1ccc(N3CCC(Cc4ccccc4)CC3)cc1S2(=O)=O	18.4 µM (active)	–
CC1=CN2C(=N)/C(=C/c3ccc([N+](=O)[O-])o3)C(=O)N=C2S1	14 µM (active)	–
CC(=O)/C(N=Nc1cc(C)ccc1O)=C(\C)O	16.4 µM (active)	–
Cc1ccc(NC(=O)C(=Cc2ccc(C(=O)O)cc2)C(=O)Nc2ccc(C)cc2C)c(C)c1	3.53 µM (active)	–
Cc1ccc2nc(/C(C#N)=C/c3ccc(-c4ccccc4C(=O)O)o3)[nH]c2c1	4.61 µM (active)	–
Cc1[nH]c2ccccc2c1/C=C/c1ccnc2ccccc12	3.26 µM (active)	–
COc1ccc2cc(C(=O)C3CCCN(Cc4ccccn4)C3)ccc2c1 (stereo not drawn)	–	-1.67%

SMILES	Potency	activity, negative = inhibitor
CCN1/C(=C/c2ccc3ccccc3[n+]2CC)C=Cc2ccccc21	–	-22.3%
c1cncc(-c2nc(NCc3cccs3)c3ccccc3n2)c1	–	-5.28%
COc1ccccc1/C=N/NC(=O)c1cc2c(OC)c(OC)ccc2[nH]1	9.94 µM (active)	–
CCN1CCN(c2c(/C=C3\SC(=S)N(Cc4ccco4)C3=O)c(C)c(C#N)c(=O)n2C)CC1	14.6 µM (active)	–
CCOC(=O)CSC1=C(C#N)C(c2ccc(C)s2)CC(=O)N1 (stereo not drawn)	1.98 µM (active)	–
CCOc1ccc(C2CC(c3c(O)c4ccccc4oc3=O)=NN2c2ccccc2)cc1OC (stereo not drawn)	14.6 µM (active)	–
COc1ccc(-c2cnnc(N/N=C/c3ccc(O)c(OC)c3)n2)cc1	9.94 µM (active)	–
C=CCN1C=CC(=C/C=C(/C#N)C(=O)OCC)C=C1	4.61 µM (active)	–
O=C(CCc1ccccc1)Nc1ccc(Cl)cn1	3.96 µM (active)	–
CCOC(=O)/C=c1\s/c(=C\c2ccccc2C)c(=O)n1CC(=O)NCc1ccc2c(c1)OCO2	14 µM (active)	–
CC(=O)N1CCc2nc3sc(C(=O)c4ccc(F)cc4)c(N)c3c(C(F)(F)F)c2C1	18.4 µM (active)	–
CC(C)n1cnc2c(NCc3ccccc3)cc(N[C@H](C)CO)cc21	14 µM (active)	–
CC1=Nc2ccc(C)cc2/C1=C/c1c(N)n2oc(C)cc2nc1=O	20.6 µM (active)	–
O=C1NC(=Nc2ccccc2Cl)S/C1=C\c1cc([N+](=O)[O-])ccc1O	–	-9.23% [at 36.9 µM]
O=c1[nH]c(NCc2ccco2)nnc1Cc1ccccc1Cl	12.5 µM (active)	–
CCN1CCc2nc3sc(C(=O)c4ccccc4)c(N)c3cc2C1	23.1 µM (active)	–
Cc1cnc(NC(=O)CC(C)c2ccccc2)s1 (stereo not drawn)	5.59 µM (active)	–
O=C(O)Cc1sc(NC2CCCCC2)nc1-c1ccc(Cl)cc1	–	-13.1%
CCc1ccc(/C=N/NC(=O)c2cc(-c3ccncc3)nc3ccccc23)s1	4.98 µM (active)	–
Cc1ccc(Nc2nc(Cl)c(C=O)s2)cc1Cl	18.4 µM (active)	–
COc1ccc2nc3sc(C(=O)Nc4cc(Cl)c(OC)cc4OC)cc3cc2c1	4.11 µM (active)	–
COc1ccccc1C1=NOC(COc2ccc3c(C)cc(=O)oc3c2)C1 (stereo not drawn)	1.12 µM (active)	–

SMILES	Potency	activity, negative = inhibitor
COc1ccc(N=Cc2c(O)c3ccccc3n2C(C)=O)cc1	16.4 µM (active)	–
CC(C)(C)c1ccc(C(=O)C[n+]2cccc3cc(Cl)ccc32)cc1	18.4 µM (active)	–
COc1ccc(N=Cc2oc3ccc4ccccc4c3c2O)cc1	9.2 µM (active)	–
CCN(CC)C(=O)c1ccc(/C=C/c2c[nH]c3ccccc23)[n+](C)c1	16.4 µM (active)	–
COC(=O)c1cc(C(=O)N2CCN(c3ccccc3OC)CC2)cc([N+](=O)[O-])c1	3.96 µM (active)	–
CN1/C(=C\C=C(/C#N)C(=O)Nc2ccc(Cl)cc2)C(C)(C)c2ccccc21	5.59 µM (active)	–
N#C/C(=C\c1ccc(Cl)cc1)c1nc2ncccc2[nH]1	15.8 µM (active)	–
CN(C)c1ccc(/C=C/c2ccnc3c(Cl)ccc(Cl)c23)cc1	5.17 µM (active)	–
Cc1ccccc1NC(=O)c1ccc2c(c1)c(C)c(C)n2Cc1ccccc1	6.51 µM (active)	–
CN(C)S(=O)(=O)c1ccc2c(c1)/C(=C/c1cc3c([nH]1)CCCC3)C(=O)N2	2.23 µM (active)	–
O=C(Nc1ccc(Oc2ccc(NC(=O)Nc3ccccc3Cl)cc2)cc1)Nc1ccccc1Cl	18.4 µM (active)	–
CCN(CC)c1ccc(C=NNc2ccc([N+](=O)[O-])cn2)cc1	10.3 µM (active)	–
CCOC(=O)c1c(-c2ccc(C)cc2)csc1NC(=O)/C(C#N)=C/c1ccc(O)c(OC)c1	–	16.7% [at 36.9 µM]
O=C1/C(=C/c2ccc(O)cc2)SC(=S)N1Cc1cccnc1	–	8.88%
O=[N+]([O-])c1cc(O)c2ncccc2c1	–	-1.6% [at 36.9 µM]
Cc1ccc2nc(SCC(=O)Nc3ccc4sc(C)nc4c3)c(C#N)cc2c1	16.4 µM (active)	–
O=C(Oc1ccc(Cl)c2cccnc12)c1ccco1	–	-0.697% [at 36.9 µM]
Nc1c(C(=O)C2CC2)sc2nc(-c3cccs3)cc(C(F)(F)F)c12	1.16 µM (active)	–
CCOC(=O)CSc1nc2c(c(=O)[nH]1)C(C)(CC)Cc1ccccc1-2 (stereo not drawn)	5.8 µM (active)	–
CCOC(=O)c1c(C)nc2sc(C(=O)Nc3ccc(OC)cc3)c(N)c2c1-c1ccc(OC)cc1	2.8 µM (active)	–
O=c1cc(-c2ccccc2)[nH]c2ccccc12	2.23 µM (active)	–
O=C(N/N=C/c1cccs1)c1n[nH]c2c1CCC2	6.27 µM (active)	–
